EWS-Fli inh: inhibitors of EWS/Fli oncoprotein transcriptional activity. A673 NR0B1-luciferase reporter, viability-normalised. 350,000 compounds, 0.67% hits. inhibition, % at 12.6 µM. AID 651661;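 active = mean inhibition of at least 50% after viability correction, with every replicate also passing that limit; inconclusive = mean reaches 50% but only one of two replicates passes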;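 also: firefly luciferase signal divided by Alamar Blue viability fluorescence both relative to DMSO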
LMP1 NFkB inh: reduces LMP1-driven NF-kappaB luciferase signal; 350,000 compounds, 0.69% hits; inhibition, % at 12.5 µM; LMP1-induced NF-kappaB luciferase reporter cells, luminescence; in the data active = inhibition above about 41%; inconclusive = no clear call, values can overlap the other calls
LGR2 antag: blocks bursicon-induced cAMP signaling via Drosophila LGR2; HEK293 LGR2, CRE-luciferase, bursicon-stimulated, 4 h; inhibition, % at 9.99 µM; 380,000 compounds, 0.35% hits;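 active = drop in luminescence signal, shown as inhibition above about 50% in the replicate tests, limit read from the data, passing the limit was not always enough; inconclusive = probably only some replicates passing the limit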;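 also: agonist challenge used bursicon conditioned medium at about half maximal strength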
PAX8 reporter: inhibitors of PAX8 transcriptional activity in RMG-I cells | AID 652154 | 360,000 compounds, 1.2% hits | inhibition, % at 12.6 µM | RMG-I TPO-luciferase reporter, SteadyGlo, 24 h;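 active = mean replicate inhibition at least 60% with every replicate also reaching 60%; inconclusive = only one of the two criteria is met; inactive = mean below 60% and not all replicates reaching 60%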;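 also: luciferase light reporting Pax8 driven TPO promoter activity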
TRPM1 prom inh: reduces MITF-dependent TRPM1 promoter luciferase signal; inhibition, % at 12.5 µM; 330,000 compounds, 0.83% hits; AID 488899; SK-MEL-5 TRPM1 promoter luciferase, 24 h;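 active = mean inhibition across replicates of 60% or more, whatever share of single replicates reaches that level; inconclusive = some that reach 60%, reason not given; inactive = mean inhibition across replicates below 60%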
Shn3 3UTR inh: inhibitors of Schnurri-3 3'UTR reporter in osteoblasts; Clone20 osteoblast Shn3 3'UTR firefly luciferase, 24 h; inhibition, % at 12.5 µM; 360,000 compounds, 0.52% hits;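 active = mean inhibition of at least 75% with every replicate also reaching 75%; inconclusive = mean inhibition at least 75% but some replicate below; inactive = mean inhibition below 75%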
Large screens that a line does not name were inactive. Hits are enriched below; roughly 2.2% of the tested compounds scored in any of these assays.

O=C(Nc1ccccc1Cc1ccccc1)c1ccccc1NS(=O)(=O)c1ccc(Cl)s1	LGR2 antag inconclusive, PAX8 reporter 71.1 (no result: EWS-Fli inh)
C[C@H](CO)N1C[C@H](C)[C@@H](CN(C)C(=O)CCC(F)(F)F)OCCCC[C@H](C)Oc2ccc(NC(=O)c3ccccc3)cc2C1=O	none (no result: LMP1 NFkB inh, TRPM1 prom inh, Shn3 3UTR inh)
COc1ccc(N/C=C/C(=O)c2ccccc2)cc1	LGR2 antag 65
O=C(c1cccs1)N1C[C@H](O)[C@@H](n2cc(C3CC3)nn2)C[C@@H]1c1ccccc1	PAX8 reporter 98 (no result: TRPM1 prom inh)
C[C@H]1CN([C@@H](C)CO)C(=O)c2cc(NC(=O)CCC(F)(F)F)ccc2O[C@@H]1CN(C)S(=O)(=O)c1cn(C)cn1	none (no result: LMP1 NFkB inh, PAX8 reporter, TRPM1 prom inh, Shn3 3UTR inh)
CCOc1ccc2c(ccc(/C=C/c3cc(C)c4cccnc4c3O)[n+]2C)c1	TRPM1 prom inh 74.5, Shn3 3UTR inh 86.8 (no result: EWS-Fli inh, LGR2 antag, PAX8 reporter)
COC(=O)C1=C(C)N(Cc2cccc(C(F)(F)F)c2)C(=NCc2ccc(OC)cc2)NC1c1cccc(Cl)c1 (configuration not stated)	LGR2 antag 59 (no result: LMP1 NFkB inh, TRPM1 prom inh, Shn3 3UTR inh)
Cc1ccc(S(=O)(=O)Nc2ccc3c(c2)C(=O)N([C@@H](C)CO)C[C@H](C)[C@@H](CN(C)C(=O)Nc2ccccc2)OCCCC[C@H](C)O3)cc1	none (no result: LMP1 NFkB inh, TRPM1 prom inh, Shn3 3UTR inh)
O=C(c1cccs1)c1no[n+]([O-])c1C(=O)c1cccs1	TRPM1 prom inh 67 (no result: EWS-Fli inh, LGR2 antag, PAX8 reporter)
COc1cc(OC)c(OC)cc1/C=C/c1cc(C(=O)O)c2ccccc2n1	none
C[C@@H]1CN([C@H](C)CO)S(=O)(=O)c2ccc(C#Cc3ccncc3)cc2O[C@@H]1CN(C)S(=O)(=O)c1ccccc1	none (no result: LMP1 NFkB inh, PAX8 reporter, TRPM1 prom inh, Shn3 3UTR inh)
C[C@@H]1CCCCO[C@H](CN(C)Cc2ccc(C(F)(F)F)cc2)[C@@H](C)CN([C@@H](C)CO)C(=O)c2cc(NC(=O)c3ccccc3)ccc2O1	PAX8 reporter 91 (no result: LMP1 NFkB inh, TRPM1 prom inh, Shn3 3UTR inh)
C[C@H]1CN([C@@H](C)CO)S(=O)(=O)c2ccc(Br)cc2O[C@H]1CN(C)S(=O)(=O)c1ccc(F)cc1	none (no result: LMP1 NFkB inh, TRPM1 prom inh, Shn3 3UTR inh)
CCSCCc1nnc(NC(=O)Nc2cccc(C(F)(F)F)c2)s1	PAX8 reporter 106, TRPM1 prom inh 67
CC(C)CCn1c(Sc2nc3ccccc3o2)nc2c1c(=O)[nH]c(=O)n2C	LMP1 NFkB inh 57 (no result: EWS-Fli inh)
CCN1C(=O)C(=Cc2cccc(OC)c2Oc2ccc([N+](=O)[O-])cc2[N+](=O)[O-])SC1=S	EWS-Fli inh 58, TRPM1 prom inh 88, Shn3 3UTR inh 99
CC1(C)CCN2CCC(C)(C)c3c(O)ccc1c32	PAX8 reporter 83.9, TRPM1 prom inh 64.4
CC(=O)NC[C@@H]1[C@@H](c2ccc(C3=CCCC3)cc2)[C@@H](CO)N1C(=O)CN(C)C	none (no result: EWS-Fli inh, LMP1 NFkB inh, PAX8 reporter, TRPM1 prom inh, Shn3 3UTR inh)
O=C(NCCc1csc(-c2cccnc2)n1)c1cccc2ccccc12	LMP1 NFkB inh 89
COc1ccc(NC(=S)NCc2ccc3c(c2)OCO3)cc1	EWS-Fli inh 64.7
C/C(=N\NC(=O)c1ccccc1NC(=O)c1ccc(Cl)cc1)c1ccncc1	LMP1 NFkB inh 54, LGR2 antag inconclusive
O=C(Cn1ncc2c1-c1ccccc1OC2)N1CCN(Cc2ccccc2)CC1	none
C[C@@H]1CN([C@H](C)CO)S(=O)(=O)c2ccc(C#Cc3ccncc3)cc2O[C@H]1CN(C)S(=O)(=O)c1ccc(F)cc1	EWS-Fli inh inconclusive (no result: LMP1 NFkB inh, PAX8 reporter, TRPM1 prom inh, Shn3 3UTR inh)
CN(C)C(=O)C[C@H]1C[C@H]2c3cc(NC(=O)c4ccc5c(c4)OCO5)ccc3O[C@H]2[C@@H](CO)O1	none (no result: LMP1 NFkB inh, PAX8 reporter, TRPM1 prom inh, Shn3 3UTR inh)
COc1ccc(/C=C/C(=O)Nc2ccccc2C(=O)N2CCCC2)cc1	none (no result: EWS-Fli inh, LGR2 antag, PAX8 reporter)
CC=Cc1ccc2n(c1=O)C[C@@H]1[C@@H](CO)[C@H](C(=O)NC3CCCC3)N(CCC)[C@H]21 (mixture of isomers)	none (no result: LMP1 NFkB inh, PAX8 reporter, TRPM1 prom inh, Shn3 3UTR inh)
Cc1ccc(S(=O)(=O)Nc2ccc3c(c2)C(=O)N([C@@H](C)CO)C[C@@H](C)[C@@H](CN(C)C)OCCCC[C@H](C)O3)cc1	PAX8 reporter 87 (no result: LMP1 NFkB inh, TRPM1 prom inh, Shn3 3UTR inh)
CO[C@@H]1CN(C)C(=O)c2cc(NC(=O)C3CC3)ccc2OC[C@@H](C)N(C(=O)CN(C)C)C[C@@H]1C	none (no result: LMP1 NFkB inh, PAX8 reporter, TRPM1 prom inh, Shn3 3UTR inh)
O=C(N/N=C/c1ccco1)c1cccc([N+](=O)[O-])c1	none (no result: LGR2 antag)
C/C(=C/c1ccccc1)C(=O)N1CCC(C)CC1	none

Compound activity: PubChem BioAssay, Broad Institute
